Holding throughout (assay): DAPPL (digital affinity profiling via proximity ligation, sequencing); 10 mM Tris-HCl pH 7.5, 50 mM NaCl, 1 mM DTT, 4% glycerol, room temperature, 30 min; GST-TFs on glutathione beads, 16-mer random dsDNA library, 0.1% formaldehyde crosslink after washing; high values mean tight binding
Holding throughout (conditions): protein: recombinant; tags: N-terminal GST; dsDNA, one strand shown

Assay [1] has as its target T1, ERF (Homo sapiens, UniProt P50548 1-548).
T1 sequence: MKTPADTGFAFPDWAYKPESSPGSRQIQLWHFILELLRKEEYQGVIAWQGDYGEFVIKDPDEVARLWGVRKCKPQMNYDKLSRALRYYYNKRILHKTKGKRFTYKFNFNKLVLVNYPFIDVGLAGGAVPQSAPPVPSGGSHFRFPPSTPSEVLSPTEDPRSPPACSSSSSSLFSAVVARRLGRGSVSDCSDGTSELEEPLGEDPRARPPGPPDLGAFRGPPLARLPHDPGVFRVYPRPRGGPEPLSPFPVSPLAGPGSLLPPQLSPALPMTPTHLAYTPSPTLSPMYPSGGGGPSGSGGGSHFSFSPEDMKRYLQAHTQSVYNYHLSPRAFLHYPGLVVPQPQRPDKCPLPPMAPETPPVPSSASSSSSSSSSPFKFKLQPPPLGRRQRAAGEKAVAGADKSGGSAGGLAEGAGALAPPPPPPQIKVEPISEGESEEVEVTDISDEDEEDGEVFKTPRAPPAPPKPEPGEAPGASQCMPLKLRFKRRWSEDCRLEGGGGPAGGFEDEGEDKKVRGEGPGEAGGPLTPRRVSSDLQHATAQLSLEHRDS
In a few lines: (§1)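 Binding signal is given per hexamer as its read frequency for a factor divided by its frequency in the tag-only sample. GST-fused human transcription factors were expressed in yeast, captured on glutathione beads, barcoded with DNA and pooled with that sample, then incubated with 200 nmole of a 16-mer random double-stranded DNA library in Tris/NaCl/DTT/glycerol buffer for 30 min at room temperature. The pools were then washed, crosslinked, proximity-ligated, amplified by PCR and sequenced on an Illumina NextSeq500.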

In assay [2] the target is T2, ETV3L (Homo sapiens, UniProt Q6ZN32 1-361).
T2 sequence: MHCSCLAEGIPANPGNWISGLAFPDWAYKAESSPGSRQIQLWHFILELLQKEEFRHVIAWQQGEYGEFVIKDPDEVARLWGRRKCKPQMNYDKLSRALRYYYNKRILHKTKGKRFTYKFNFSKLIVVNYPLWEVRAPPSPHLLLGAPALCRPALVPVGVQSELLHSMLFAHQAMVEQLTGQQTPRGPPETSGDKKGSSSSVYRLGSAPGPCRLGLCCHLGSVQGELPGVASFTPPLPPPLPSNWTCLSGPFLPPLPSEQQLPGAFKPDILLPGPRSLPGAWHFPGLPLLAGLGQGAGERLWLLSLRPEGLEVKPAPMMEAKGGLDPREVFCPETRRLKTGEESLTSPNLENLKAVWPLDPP
In a few lines:
as §1

Assay [3] addresses T3, ETS2 (Homo sapiens, UniProt P15036 1-469).
T3 sequence: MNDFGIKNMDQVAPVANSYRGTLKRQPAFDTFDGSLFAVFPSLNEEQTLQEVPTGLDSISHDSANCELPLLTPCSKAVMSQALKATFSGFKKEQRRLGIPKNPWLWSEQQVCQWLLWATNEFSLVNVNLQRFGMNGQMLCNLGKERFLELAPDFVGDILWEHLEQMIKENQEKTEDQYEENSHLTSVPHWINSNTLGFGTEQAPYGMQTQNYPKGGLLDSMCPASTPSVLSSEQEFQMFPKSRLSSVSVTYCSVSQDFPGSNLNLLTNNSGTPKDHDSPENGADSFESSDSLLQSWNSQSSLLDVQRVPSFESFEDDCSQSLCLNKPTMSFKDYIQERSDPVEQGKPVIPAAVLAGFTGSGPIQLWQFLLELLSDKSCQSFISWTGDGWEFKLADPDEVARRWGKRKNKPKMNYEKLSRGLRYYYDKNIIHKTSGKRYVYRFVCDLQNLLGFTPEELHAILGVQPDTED
An outline of the steps: as §1

Assay [4] addresses T4, SPDEF (Homo sapiens, UniProt O95238 1-335).
T4 sequence: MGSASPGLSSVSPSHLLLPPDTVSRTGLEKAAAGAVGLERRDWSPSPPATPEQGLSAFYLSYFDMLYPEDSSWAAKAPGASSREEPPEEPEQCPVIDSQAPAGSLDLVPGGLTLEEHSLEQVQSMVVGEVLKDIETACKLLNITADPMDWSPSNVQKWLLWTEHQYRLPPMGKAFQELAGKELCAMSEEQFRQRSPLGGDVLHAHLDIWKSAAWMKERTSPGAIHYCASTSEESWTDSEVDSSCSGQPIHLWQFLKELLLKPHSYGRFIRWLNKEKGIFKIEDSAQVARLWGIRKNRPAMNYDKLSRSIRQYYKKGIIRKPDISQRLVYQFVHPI
An outline of the steps:
as §1

Assay [5] has as its target T5, ETV7 (Homo sapiens, UniProt Q9Y603 1-341).
T5 sequence: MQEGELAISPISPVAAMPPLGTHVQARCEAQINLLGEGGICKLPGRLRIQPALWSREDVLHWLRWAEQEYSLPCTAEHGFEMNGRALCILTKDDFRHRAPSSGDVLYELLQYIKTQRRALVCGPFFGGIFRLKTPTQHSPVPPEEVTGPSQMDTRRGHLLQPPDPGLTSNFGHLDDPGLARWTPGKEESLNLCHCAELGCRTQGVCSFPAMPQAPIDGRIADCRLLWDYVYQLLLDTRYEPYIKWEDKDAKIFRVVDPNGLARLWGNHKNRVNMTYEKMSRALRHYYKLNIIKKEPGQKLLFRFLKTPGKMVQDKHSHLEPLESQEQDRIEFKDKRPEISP
In a few lines: as §1

For assay [6], the target named is T6, ELF5 (Homo sapiens, UniProt Q9UKW6-2 1-255).
T6 sequence: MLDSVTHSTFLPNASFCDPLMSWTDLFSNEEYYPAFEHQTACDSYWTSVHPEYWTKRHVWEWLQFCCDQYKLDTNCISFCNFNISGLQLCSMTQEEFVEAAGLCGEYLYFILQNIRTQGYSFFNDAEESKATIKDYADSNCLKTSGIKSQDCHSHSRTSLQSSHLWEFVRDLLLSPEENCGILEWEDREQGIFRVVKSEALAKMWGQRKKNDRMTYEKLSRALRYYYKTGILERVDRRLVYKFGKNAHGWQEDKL
An outline of the steps: as §1

The target of assay [7] is T7, ETV3 (Homo sapiens, UniProt P41162-2 1-143).
T7 sequence: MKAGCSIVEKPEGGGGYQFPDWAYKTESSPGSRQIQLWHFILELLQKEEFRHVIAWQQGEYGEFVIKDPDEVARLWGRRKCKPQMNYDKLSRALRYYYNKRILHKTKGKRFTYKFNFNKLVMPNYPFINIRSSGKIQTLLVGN
In a few lines: as §1

Assay [8] deals with ETV6 (Homo sapiens, UniProt P41212 1-452). In a few lines:
as §1

Sequence of ETV6 (P41212 whole entry): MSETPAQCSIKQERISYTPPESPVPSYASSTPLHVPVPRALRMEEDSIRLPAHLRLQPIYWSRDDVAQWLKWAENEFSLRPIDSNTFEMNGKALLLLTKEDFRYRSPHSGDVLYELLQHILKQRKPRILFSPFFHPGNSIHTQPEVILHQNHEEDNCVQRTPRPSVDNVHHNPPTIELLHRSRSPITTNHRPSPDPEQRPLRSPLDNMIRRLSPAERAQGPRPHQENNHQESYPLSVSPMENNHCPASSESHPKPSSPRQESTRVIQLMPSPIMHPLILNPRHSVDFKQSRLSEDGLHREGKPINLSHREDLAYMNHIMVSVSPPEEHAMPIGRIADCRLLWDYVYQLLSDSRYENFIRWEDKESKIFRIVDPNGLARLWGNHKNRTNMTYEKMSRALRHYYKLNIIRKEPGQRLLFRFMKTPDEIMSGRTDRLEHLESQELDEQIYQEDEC

Take TACATT: the binding signal was 1.34 fold enrichment (6-mer frequency, TF over GST control) in assay [1]; 1.18 fold enrichment (6-mer frequency, TF over GST control) in assay [2]; 1.19 fold enrichment (6-mer frequency, TF over GST control) in assay [3]; 1.18 fold enrichment (6-mer frequency, TF over GST control) in assay [4]; 1.25 fold enrichment (6-mer frequency, TF over GST control) in assay [5]; 1.22 fold enrichment (6-mer frequency, TF over GST control) in assay [6]. Besides, the binding signal in assay [7] was 1.2 fold enrichment (6-mer frequency, TF over GST control); in assay [8] it was 1.29 fold enrichment (6-mer frequency, TF over GST control).

Regarding TAATGG, the binding signal in assay [1] was 1.17 fold enrichment (6-mer frequency, TF over GST control); in assay [2] it was 1.23 fold enrichment (6-mer frequency, TF over GST control); in assay [3], 1.28 fold enrichment (6-mer frequency, TF over GST control); in assay [4] it was 1.22 fold enrichment (6-mer frequency, TF over GST control); in assay [5] it was 1.2 fold enrichment (6-mer frequency, TF over GST control); in assay [6] it was 1.32 fold enrichment (6-mer frequency, TF over GST control). In addition, the binding signal in assay [7] was 1.28 fold enrichment (6-mer frequency, TF over GST control); in assay [8], 1.31 fold enrichment (6-mer frequency, TF over GST control).

Regarding TTCGAT, the binding signal is 1.4 fold enrichment (6-mer frequency, TF over GST control) in assay [1]; 1.33 fold enrichment (6-mer frequency, TF over GST control) in assay [2]; 1.33 fold enrichment (6-mer frequency, TF over GST control) in assay [3]; 1.18 fold enrichment (6-mer frequency, TF over GST control) in assay [4]; 1.22 fold enrichment (6-mer frequency, TF over GST control) in assay [5]; 1.2 fold enrichment (6-mer frequency, TF over GST control) in assay [6]. Also, the binding signal in assay [7] is 1.24 fold enrichment (6-mer frequency, TF over GST control); in assay [8], 1.14 fold enrichment (6-mer frequency, TF over GST control).

Turning to ACACTC, the binding signal in assay [1] is 1.06 fold enrichment (6-mer frequency, TF over GST control); in assay [2], 1.08 fold enrichment (6-mer frequency, TF over GST control); in assay [3], 1.14 fold enrichment (6-mer frequency, TF over GST control); in assay [4] it was 1.02 fold enrichment (6-mer frequency, TF over GST control); in assay [5], 1.07 fold enrichment (6-mer frequency, TF over GST control); in assay [6], 1.05 fold enrichment (6-mer frequency, TF over GST control). For the same sequence, the binding signal was 1.16 fold enrichment (6-mer frequency, TF over GST control) in assay [7] and 1.11 fold enrichment (6-mer frequency, TF over GST control) in assay [8].

Consider GATATT, for which the binding signal is 1.05 fold enrichment (6-mer frequency, TF over GST control) in assay [1]; 1.12 fold enrichment (6-mer frequency, TF over GST control) in assay [2]; 1.13 fold enrichment (6-mer frequency, TF over GST control) in assay [3]; 1.26 fold enrichment (6-mer frequency, TF over GST control) in assay [4]; 1.14 fold enrichment (6-mer frequency, TF over GST control) in assay [5]; 1.25 fold enrichment (6-mer frequency, TF over GST control) in assay [6]. For the same sequence, the binding signal in assay [7] is 1.14 fold enrichment (6-mer frequency, TF over GST control); in assay [8], 1.17 fold enrichment (6-mer frequency, TF over GST control).

As for GTAATC, the binding signal was 1.08 fold enrichment (6-mer frequency, TF over GST control) in assay [1]; 1.12 fold enrichment (6-mer frequency, TF over GST control) in assay [2]; 1.16 fold enrichment (6-mer frequency, TF over GST control) in assay [3]; 1.12 fold enrichment (6-mer frequency, TF over GST control) in assay [4]; 1.17 fold enrichment (6-mer frequency, TF over GST control) in assay [5]; 1.18 fold enrichment (6-mer frequency, TF over GST control) in assay [6]. For the same sequence, the binding signal in assay [7] is 1.1 fold enrichment (6-mer frequency, TF over GST control); in assay [8], 1.2 fold enrichment (6-mer frequency, TF over GST control).

The record behind these values is PMC7862700, “An all-to-all approach to the identification of sequence-specific readers for epigenetic DNA modifications on cytosine”.
